Structures are written as SMILES. Results filed as inconclusive are left out. The source made the active and inactive calls. The calls were made as follows: active = hit-call score of the fitted dose curve at least 0.9, where 1 is the maximum; inconclusive = response in the unintended direction; inactive = score below 0.9.

Luciferin 4-monooxygenase (Photinus pyralis), sequence (P08659 whole entry, looked up): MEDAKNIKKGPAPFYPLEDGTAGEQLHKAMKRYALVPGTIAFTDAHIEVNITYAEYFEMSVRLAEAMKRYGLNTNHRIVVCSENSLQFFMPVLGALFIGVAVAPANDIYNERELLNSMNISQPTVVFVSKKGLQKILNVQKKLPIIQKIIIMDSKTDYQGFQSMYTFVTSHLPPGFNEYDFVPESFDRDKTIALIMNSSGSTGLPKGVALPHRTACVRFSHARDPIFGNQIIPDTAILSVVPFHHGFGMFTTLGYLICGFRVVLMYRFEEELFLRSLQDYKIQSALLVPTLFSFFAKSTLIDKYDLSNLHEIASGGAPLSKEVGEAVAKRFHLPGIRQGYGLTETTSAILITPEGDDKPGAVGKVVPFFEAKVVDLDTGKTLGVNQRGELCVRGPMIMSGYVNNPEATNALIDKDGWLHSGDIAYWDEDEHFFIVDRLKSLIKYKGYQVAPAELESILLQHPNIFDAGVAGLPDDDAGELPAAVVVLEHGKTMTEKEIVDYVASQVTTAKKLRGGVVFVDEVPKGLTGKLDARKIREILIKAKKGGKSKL

This test has as its target Luciferin 4-monooxygenase (Photinus pyralis) (UniProt P08659). Briefly: CCTE_Simmons_QuantiLum_inhib_2: CCTE's Firefly Luciferase Inhibition Assay, Simmons Lab (AID 2283767).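 As to AC50: potency for inhibitors that lower luciferase luminescence relative to DMSO.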 How it is done:
CCTE_Simmons_QuantiLum_inhib_2 is a biochemical, single-readout assay that uses purified luciferase enzyme in a cell-free assay.Measurements were taken 0.5 hour after chemical dosing in a 384-well plate.CCTE_Simmons_QuantiLum_inhib_2 is the assay component measured from the CCTE_Simmons_QuantiLum_inhib_2 assay. It is designed to make measurements of enzyme activity, a form of enzyme reporter, as detected with bioluminescence signals by Luciferase-coupled Quantilum levels technology. This is a secondary assay to CCTE_Simmons_AUR_TPO to evaluate nonspecific enzyme inhibition.Data from the assay component CCTE_Simmons_QuantiLum_inhib_2 was analyzed at the endpoint, CCTE_Simmons_QuantiLum_inhib_2, in the positive analysis fitting direction relative to DMSO as the negative control and baseline of activity. Using a type of enzyme reporter, measures of enzyme activity for loss-of-signal activity can be used to understand inhibition of firefly luciferase. This is an assay endpoint to indicate nonspecific protein inhibition for comparison to aeid 1508 for thyroperoxidase inhibition. To generalize the intended target to other relatable targets, this assay endpoint is annotated to the oxidoreductase intended target family, where the subfamily is monooxygenase.
Quanti-Lum recombinant luciferase (Promega; Madison, Wisconsin) was diluted to 76.9 ng/ml with 200mM potassium phosphate buffer supplemented with 1 mg/ml bovine serum albumin and 65ul (5ng recombinant luciferase) per well was dispensed into opaque, white 384-well plates (Greiner, BioExpress) using an automated liquid handler (BioTek MicroFlo) with a plastic 5 ul tubing cassette. Test compounds were administered using the HDRT as described earlier to achieve a 0.5% final DMSO concentration. Microplates were incubated at 37C in the dark for 30min to mimic the AUR-TPO assay conditions. Luciferase detection reagent (25 ul per well; 9.2 mM dithiothreitol, 75uM Coenzyme A, 147uM dATP, 150uM D-luciferin, 8.9 mM Tricine, 297uM (MgCO3)4.Mg(OH)2.5H20, 742uM MgSO4, 27.8uM EDTA, pH 7.8, final assay concentrations) was then added using a BMG Clariostar plate reader equipped with syringe injectors (BMG LabTech; GmbH). Plates were read using a kinetic luminescence protocol (top read) whereby each well was individually injected with luciferase detection reagent immediately prior to measurement. Three biological replicates of technical singles were run for every chemical concentration tested. A titrated range of LUCINH2 served as a positive control on each plate of the luciferase inhibition screening assay. Test chemicals were administered as a titrated series of 8 concentrations from 5 nM up to 87.5 uM [final] for 30 minutes prior to single endpoint detection. Dimethylsulfoxide [DMSO] was used as the vehicle control. Luciferase Inhibitor I [2-(5-(2-Methoxyphenyl)-1,2,4-oxadiazol-3-yl)pyridine] was used as the positive control and was administered as a titrated series of 8 concentrations from 1 nM up to 100 uM [final].
As a reminder, the AC50 is the concentration at which the activity in the assay is half-maximal. In the case of `CCCCCCc1ccc(N)cc1`, the AC50 is 77.1 µM (active).

Consider `Cc1cc(C(=C2C=CC(=Nc3ccc(S(=O)(=O)O)cc3)C=C2)c2ccc(Nc3ccc(S(=O)(=O)O)cc3)cc2)cc(S(=O)(=O)O)c1N`, for which the concentration at half-maximal activity (AC50) was 42.8 µM (active).

With `COc1cc([N+](=O)[O-])ccc1N`, the result was inactive.

On to `Cc1cc(Cc2cc(C)cc(C(C)(C)C)c2O)c(O)c(C(C)(C)C)c1`, for which the call was inactive.

Regarding `Cc1[nH]nc2c1N=C(c1ccccc1Cl)c1cc([N+](=O)[O-])ccc1N2`, the AC50 is 44.6 µM (active).

Take `CCCCCCCCCCCCOC(=O)c1cc(O)c(O)c(O)c1`: the molecule was called inactive.

`Cc1cc(C(C)(C)C)c(O)c(C(C)(C)C)c1`: the outcome was inactive.

For the molecule `CN(Cc1cnc2nc(N)nc(N)c2n1)c1ccc(C(=O)N[C@@H](CCC(=O)O)C(=O)O)cc1`, the call was inactive.

As to `CCCCCCCCCCCC`, the result was inactive.

Take `C[C@]12CC[C@@H]3c4ccc(O)cc4CC[C@H]3[C@@H]1C[C@@H](O)[C@@H]2O`: the molecule was called inactive.

For the molecule `O=C1OC2(c3ccccc31)c1cc(I)c(O)c(I)c1Oc1c2cc(I)c(O)c1I`, the AC50 is 6.41 µM (active).

For `CCc1cccc(CC)c1N(COC)C(=O)CS(=O)(=O)O`, the call was inactive.

(Values after PubChem BioAssay (EPA / NIEHS).)
